Assay results published in PubChem BioAssay AID720650 (Broad Institute, 2013).
A number with no mark means an inactive call. Active and inactive are the calls of the source. The rule behind the calls is not given here.

Test: C difficile toxins, biochemical counterscreen, UDPG substrate absence, confirmatory dose response (AID 720650)
Settings: series mostly up to 19.5 µM; activity change, negative = inhibition: at the top concentration

Structure (SMILES)	activity change, negative = inhibition [%]	AC50
CSc1cccc(NC(=O)CCc2ccccc2)c1	1.52	
Cc1c(CCCC(=O)O)sc(N)c1C(=O)c1cccc(C(F)(F)F)c1	-5.33	
Nc1c(Cl)ncnc1NCCc1ccc(O)cc1		18.6 µM (active)
Cc1ccc(NNC(=O)c2ccno2)c(C)c1		5.41 µM (active)
CCN(CC)S(=O)(=O)c1cc(C(=O)Nc2cccnc2Cl)ccc1Cl	-6.46	
C/C(=N\OCC(=O)Nc1nc2ccccc2s1)c1ccccc1	8.02	
Cn1c(=O)c2c([nH]c(=S)n2Cc2ccc(Cl)cc2)n(C)c1=O	-22.4	
CCCNC(=O)Nc1ccc2c(c1)C(=O)N(C)[C@H]1CC[C@H](CC(=O)NC3CCC3)O[C@@H]1CO2	15.4	
Clc1cccc(-c2ccc3ncnc(NCc4cccs4)c3c2)c1	-12.4	
Cc1ccc(C)c2c1cc(C)c1nnc(SCC(=O)NCc3ccc4c(c3)OCO4)n12		13.1 µM (active)
O=C(O)c1ccc(-n2nnc3ccccc32)c([N+](=O)[O-])c1	11.4	
COc1ccccc1C1=NNC(=NCc2ccccc2)SC1		> 39 µM
COC(=O)Cc1ccc(NC(=S)NCc2ccc(OC)cc2)cc1	-3.9	
Cc1nc(S(=O)(=O)N(C)Cc2ccccc2)c(C#N)c(C)c1Cl	-9.25	
O=C1Nc2ccc(Br)cc2C1Cc1ccccc1F (centres undefined)		7.69 µM (active)
O=C(C[C@H]1CC[C@H]2[C@@H](COC[C@@H](O)CN2Cc2ccccc2)O1)NCCc1ccccc1	-12.5	
O=C1c2c(O)ccc(O)c2C(=O)c2c(NCCNCCO)ccc(NCCNCCO)c21		17.5 µM (active)
O=C(Nc1cc(S(=O)(=O)N2CCOCC2)ccc1N1CCOCC1)c1ccccc1Cl		> 39 µM
CCn1c(C)nc2cc(C(=O)N/N=C/c3ccc(OC)c(O)c3)ccc21	-12.3	
CCCCn1c(N)c(N(CC)C(=O)c2cccs2)c(=O)[nH]c1=O		> 39 µM

Structure (SMILES)	activity change, negative = inhibition [%]	AC50
COc1ccc(NC(=O)c2cc(S(=O)(=O)N3CCc4ccccc43)cn2C)cc1OC	12.5	
COC(=O)[C@H]1C[C@@H]1[C@H](NP(=O)(c1ccccc1)c1ccccc1)c1ccccc1	1.05	
CN1C(=O)c2cc(NC(=O)c3cccc(F)c3)ccc2OC[C@@H]2O[C@@H](CC(=O)NCC3CCCCC3)CC[C@@H]21	-1.51	
CCCn1c(N)c(C(=O)COC(=O)c2cccc(S(=O)(=O)N3CCOCC3)c2)c(=O)[nH]c1=O	-15.3	
CC1CCCN(C(=S)Nc2ccc(F)cc2)C1 (centres undefined)	-12.2	
NC(=O)c1ccc(NC(=O)CSc2nnc(C3CC3)n2C2CC2)cc1	1.2	
COc1ccc(/C=C2\CCC(C3CCCC3)C2=O)cc1 (centres undefined)	-12.6	
CCOc1ccccc1/C=C/c1onc(C)c1S(=O)(=O)N1CCC(C(=O)NC(C)(C)C)CC1	-3.36	
O=P1(Oc2ccccc2)OCCCS1 (centres undefined)	-5.63	
O=C(c1ccccc1)c1coc2ccc(O)c(Cl)c12		12.7 µM (active)
O=C(C[C@H]1CC[C@@H]2[C@H](COC[C@@H](O)CN2C(=O)Nc2ccc(Cl)c(Cl)c2)O1)NCc1ccncc1	-7.89	
CCOc1ccccc1NC(=O)CCNS(=O)(=O)c1cccc2nonc12	-10.8	
O=[N+]([O-])c1ccc(S(=O)(=O)Nc2nc(-c3ccccc3)cs2)cc1	-12.8	
CN(C)CC(=O)N1CC[C@@H]2[C@H]1c1cc(-c3ccccc3)ccc1N(C)[C@H]2CO		14.1 µM (active)
Cc1ccc(C2=NS(=O)(=O)N(C)C(C(=O)NCc3ccc(F)cc3)=C2)cc1	6.63	
Cc1csc(N=Nc2ccc(N(C)C)cc2)[n+]1[O-]		> 39 µM
CCOC(=O)N1CCC(c2cc(=O)n3[nH]c(-c4ccccc4)cc3n2)CC1	-11.1	
CC(C)(C)OCC(O)CN1CCN(C(=O)c2ccccc2)CC1 (centres undefined)	-16.8	
Nc1nc(CCOc2ccc(F)cc2)cs1	-9.71	
